In PubChem BioAssay (NCATS):
Results filed as inconclusive are left out. Calls of active or inactive are those of the source. The call rests on the fitted dose curve; in most records, active means well fitted inhibition curve with a large enough effect; inconclusive means small, poorly fitted or top-dose-only effect; inactive means no such curve, though single readings can be large or run the other way.

Each molecule was assayed on Zika virus NS2B-NS3 protease (linked construct) (assay: Primary screen NINDS Rhodamine qHTS for Zika virus inhibitors (AID 1347160; further: nearly all actives have a fitted effect of over 55% in size)). Conditions: purified NS2B-NS3 protease, Rhodamine110 substrate fluorescence; series mostly up to 112 µM; activity change, negative = inhibition: at the top concentration.
Outline: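 Aprotinin served as in-plate control. Conditions: 25 nM linked NS2B-NS3, pH 8.0 Tris buffer, titrated compounds, 15 min preincubation and 15 min reaction with 1.5 microM Rhod110 substrate at room temperature.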
On the % scale 0 is the no-effect control and ±100 the full control effect; potency means the concentration at half of the fitted maximal effect.

| Structure (SMILES) | Potency | activity change, negative = inhibition |
| --- | --- | --- |
| Cc1occ2c1C(=O)c1c(cc(O)c(O)c1O)C2=O | 13.9 µM (active) | – |
| O=C1CC2OCC=C3CN4C5CC3C2[C@@H]2N1c1ccccc1[C@]52C[C@@H]4C1=C[C@H]2C3CC4N(CC[C@@]45c4ccccc4N(C1=O)[C@@H]25)C/C3=C/CO (stereo not given in full) | – | -5.51% (inactive) |
| CCC(=O)CCCCC[C@@H]1NC(=O)[C@H]2CCCCN2C(=O)[C@H](C(C)C)NC(=O)[C@H](Cc2cn(OC)c3ccccc23)NC1=O | 13.9 µM (active) | – |
| C/C(=C\[C@H](C)C(=O)CCCC1CC(=O)NC(=O)C1)[C@@H]1OC(=O)/C=C/CC/C=C/[C@H](O)[C@@H](O)[C@@H]1C | 49.3 µM (active) | – |
| C/C=C(/C)c1c(Cl)c(O)c(C)c2c1Oc1c(Cl)c(O)c(Cl)c(C)c1C(=O)O2 | 1.96 µM (active) | – |
| C=C[C@@]1(C)CC[C@@H]([C@H](C)C(=O)/C=C/C(C)(C)O)O1 | 55.3 µM (active) | – |
| C=CC(CCCCC)C1C(=O)NC(=O)C1C(=O)C1C(/C=C/C)C=CC2CC(C(=O)O)CC(C)C21 (stereo not given) | 3.92 µM (active) | – |
| C=C1CC[C@@H](O[C@H]2C[C@@](O)([C@H](C)NC(=O)c3[nH]c(C)c(Cl)c3Cl)[C@H](O)[C@@H](C)O2)[C@@H]2C=C[C@H](C)C(/C(O)=C3/C(=O)[C@H](C(C)C)N([C@@H]4O[C@H](C)[C@H](OC(N)=O)[C@H](OC(C)=O)[C@@H]4OC)C3=O)[C@@H]12 (stereo not given in full) | 15.6 µM (active) | – |
| COc1ccc([C@@H]2CC(=O)c3c(cc(O)c(C/C=C(\C)CCC=C(C)C)c3O)O2)cc1 | 7.2 µM (active) | – |
| O=c1cc(-c2ccc(O)c(O)c2)oc2cc(O[C@@H]3O[C@H](CO)[C@@H](O)[C@H](O)[C@H]3O)cc(O)c12 | 17.5 µM (active) | – |
